Laboratory results taken from PubChem BioAssay (NCI).
The panel holds about 83,000 compounds, 20% with a hit somewhere; the sample as a whole holds those more often.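 Percent growth is the endpoint: 0 to 100 indicates growth inhibition (40 means 60% inhibition), 0 means no net growth, and negative values indicate cell death.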 A number with no mark means an inactive call. Calls of active or inactive are those of the source. How the source made its calls: active means growth percent below 10; inactive means the rest.

Experiments:
Test in all cases: NCI-60 one-dose screen, 48 h (100 = growth as untreated, 0 = no growth, -100 = all killed)
HCT-15 colon = settings: 10 µM unless noted
HT29 colon = settings: 10 µM unless noted
SNB-75 CNS = settings: 10 µM unless noted
SNB-19 CNS = settings: 10 µM unless noted
U251 CNS = settings: 10 µM unless noted
PC-3 prostate = settings: 10 µM unless noted
SK-MEL-5 melanoma = settings: 10 µM unless noted
UACC-62 melanoma = settings: 10 µM unless noted
LOX IMVI melanoma = settings: 10 µM unless noted
SK-MEL-28 melanoma = settings: 10 µM unless noted
SK-MEL-2 melanoma = settings: 10 µM unless noted
EKVX NSCLC = settings: 10 µM unless noted
SN12C renal = settings: 10 µM unless noted
TK-10 renal = settings: 10 µM unless noted
ACHN renal = settings: 10 µM unless noted
CAKI-1 renal = settings: 10 µM
CCRF-CEM leukemia = settings: 10 µM unless noted
MOLT-4 leukemia = settings: 10 µM unless noted
UO-31 renal = settings: 10 µM unless noted
A498 renal = settings: 10 µM unless noted

| Compound | growth (HCT-15 colon) | growth (HT29 colon) | growth (SNB-75 CNS) | growth (SNB-19 CNS) | growth (U251 CNS) | growth (PC-3 prostate) | growth (SK-MEL-5 melanoma) | growth (UACC-62 melanoma) | growth (LOX IMVI melanoma) | growth (SK-MEL-28 melanoma) | growth (SK-MEL-2 melanoma) | growth (EKVX NSCLC) | growth (SN12C renal) | growth (TK-10 renal) [%] | growth (ACHN renal) | growth (CAKI-1 renal) | growth (CCRF-CEM leukemia) | growth (MOLT-4 leukemia) | growth (UO-31 renal) | growth (A498 renal) |
| --- | --- | --- | --- | --- | --- | --- | --- | --- | --- | --- | --- | --- | --- | --- | --- | --- | --- | --- | --- | --- |
| COc1ccc(Cn2cc3c(c2-c2cc(OC)c(OC)c(OC)c2)CCCc2cnoc2-3)cc1 | 20.1% | 14.7% | -17.6% (active) | 23.1% | 28.6% | 44.4% | 21.6% | 33.9% | 35.8% | 64.4% | 54.9% | 40.2% | 36.3% | 67.5 | 36.3% | 19.6% | 15.8% | 8.85% (active) | – | – |
| C/C=C/[C@@H]1C=C[C@@H]2C[C@H](C)CC[C@H]2[C@]1(C)/C(O)=C1/C(=O)[C@H](CO)N(C)C1=O | 39.4% | 61.9% | 75.5% | 43.2% | 47% | 45.7% | 52.4% | 46.9% | 53.5% | 63.2% | 79.2% | 55.6% | 45.8% | 67.7 | 73.7% | – | 40.4% | 60.6% | 56.2% | 43.5% |
| COc1cc(O)c2c(c1)[C@H]1O[C@@H]1C[C@H](O)[C@H](O)C(=O)/C=C\C[C@H](C)OC2=O | 28.7% | 12.6% | 87.1% | 81.3% | 72.4% | 66.8% | 7.59% (active) | -12.4% (active) | 32.3% | 6.98% (active) | 20.1% | 51.8% | 53.5% | 48.6 | 45.4% | – | 22.2% | 33.6% | 20.4% | 58.9% |
| N/C(=N\OC(=O)CSc1nc2ccccc2s1)c1ccc(Cl)cc1 | 101% | 103% | 88.7% | 99.4% | 96.8% | 99.9% | 100% | 87.8% | 99.7% | 106% | 101% | 86.6% | 102% | 127 | 91.4% | 83.4% | 102% | 96.7% | 76.6% | – |
| COc1cc2c3c(n(CCCNC4CCC4)c(=O)c2cc1OC)-c1cc2c(cc1C3=O)OCO2 | -53% (active) | -64.1% (active) | -67% (active) | -25.2% (active) | -88.9% (active) | -78.7% (active) | 76.8% | 59.1% | -72.8% (active) | 86.7% | – | -38.4% (active) | -48.9% (active) | 98.8 | -89.7% (active) | -82.2% (active) | -6.07% (active) | – | -70.9% (active) | 74.4% |
| COc1ccc(-c2no[n+]([O-])c2Nc2ccccc2Br)cc1 | 97.1% | 119% | 92% | 89.5% | 95% | 76.8% | 93.5% | 71.6% | 95.6% | 99.8% | – | 96.1% | 90.4% | 145 | 89.2% | 86% | 109% | – | 69.6% | 113% |
| C=CCn1c(SCC(=O)Nc2cccc(C(=O)/C=C/c3ccc(OC)c(OC)c3)c2)nc2ccccc2c1=O | 72.4% | 95% | 83.7% | 77.2% | 76.6% | 79.7% | 97.6% | 74.9% | 79.5% | 102% | – | 100% | 96.8% | 116 | 92.2% | 75.7% | 78.5% | – | 74.6% | 89.3% |
| CS(=O)(=O)c1ccc2c(c1)c1c(n2C(=O)c2ccc(Cl)cc2)CCCC1 | 25.7% | 5.05% (active) | 5.66% (active) | 34.9% | 19.9% | 22.7% | 25.5% | 23.8% | 40.5% | 60.9% | – | 59.7% | 41.2% | 67.6 | 43.6% | 37.1% | 25.4% | – | 40.3% | 38.2% |
| COc1ccc(/C(C)=C(\c2ccc(Cl)cc2)c2ccc(OCCN)cc2)cc1 | 40.5% | 0.975% (active) | 88.9% | 87.8% | 61.9% | 78.9% | 96.7% | 98.5% | 0.915% (active) | 86.1% | – | 87.2% | 78.3% | 119 | 84.9% | 67.3% | 66.1% | – | 60.8% | 90.1% |
| COc1cc(C(=O)c2cc(C(C)=O)c3c4ccccc4ccn23)cc(OC)c1OC | 28.5% | 39.6% | 45.3% | 64.3% | 73.6% | 48.1% | 22.9% | 38% | 58.4% | 80.9% | 51.5% | – | 74.4% | 70.3 | 71.8% | 30.2% | 48.9% | 34.6% | 43.3% | 34% |
| CS(=O)(=O)c1nccc(-c2c(-c3ccc(F)c(OCCc4ccccc4)c3)nc3sccn23)n1 | 83.1% | 91.3% | 108% | 81.7% | 105% | 41.7% | 98% | 83.9% | 75.2% | 57.3% | – | 59.5% | 83.7% | 100 | 90% | 84% | 84.2% | – | 85.5% | 90.4% |
| COc1cc2c3c(n(CCCN4CCC[C@H]4C(N)=O)c(=O)c2cc1OC)-c1cc2c(cc1C3=O)OCO2 | 11.9% | 6.94% (active) | 12% | 21.2% | -21.6% (active) | 39.7% | -46.1% (active) | -43.5% (active) | -28.3% (active) | 52.1% | – | 36.2% | 17% | 59 | 0.589% (active) | 14.6% | -4.01% (active) | – | 17.5% | -31% (active) |
| CS(=O)(=O)c1nccc(-c2c(-c3ccc(F)c(OCc4ccc(F)cc4)c3)nc3sccn23)n1 | 70% | 85.5% | 106% | 75.4% | 100% | -17.3% (active) | 96.7% | 81.1% | 19.9% | 61.6% | – | 28.4% | 86.2% | 105 | 91.3% | 81.5% | 79.4% | – | 80.1% | 76.6% |
| Cn1nc(Nc2ccccc2)c(C(=O)NN)c1N | 97.8% | 103% | 81.6% | 101% | 102% | 95.1% | 99.3% | 96.8% | 97.2% | 103% | 103% | – | 97.3% | 118 | 97.4% | 94.1% | 91.1% | 104% | 81.5% | 97.2% |
| COC(=O)c1nc(-c2ccc(C)cc2)oc1S(=O)(=O)N1CCN(c2oc(-c3ccccc3)nc2C#N)CC1 | 98.6% | 111% | 100% | 94.6% | 99.4% | 99% | 100% | 92% | 89.7% | 99.6% | – | 106% | 100% | 111 | 100% | 97.4% | 39.8% | – | 94% | 85.8% |
| Cc1cc(-c2ccc3nc(N)sc3c2)nc2ccc3[nH]ncc3c12 | 33.9% | 21.1% | -12.7% (active) | 39.8% | 29.3% | 62.5% | 26.3% | 21.9% | 43.8% | 38.4% | -3.92% (active) | – | 32% | 50.1 | 40.7% | 20.3% | 27.1% | 33.2% | 51.4% | -9.07% (active) |
